Several values for one entry are separate records, joined by “and”; a condition that tells them apart may be missing. Equal values may be shown once. Records with an inconclusive call do not appear. Activity calls are given as the source filed them.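 How the source made its calls, unless noted: active means normalized viability below 100% at a tested concentration; inactive means the rest.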
Tests used:
[1] = viability loss in pontine glioma line – cell-based, SU-DIPG-XVII, MIPE5.0, CellTiter-Glo, qHTS, dose response (AID 1347060; cut-off not given, nearly all actives have AC50 up to about 26 µM;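 on AC50: cells exposed to compound for 48 hours before viability readout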); settings: CellTiter-Glo ATP luminescence
[2] = viability loss in pontine glioma line – cell-based, JHH-DIPG-1, MIPE4.0, CellTiter-Glo, qHTS, dose response (AID 1347062; cut-off not given, nearly all actives have AC50 up to about 27 µM;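 on AC50: cells exposed to compound for two days before readout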); settings: JHH-DIPG-1 viability, CellTiter-Glo ATP luminescence
[3] = viability loss in pontine glioma line – cell-based, SU-DIPG-XIII, MIPE5.0, CellTiter-Glo, qHTS, dose response (AID 1347064; cut-off not given, nearly all actives have AC50 up to about 23 µM;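 on AC50: cells exposed to compound for 48 hours before the viability read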); settings: CellTiter-Glo ATP luminescence
[4] = viability loss in pontine glioma line – cell-based, SU-DIPG-XXV, MIPE5.0, CellTiter-Glo, qHTS, dose response (AID 1347065; cut-off not given, nearly all actives have AC50 up to about 26 µM;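 further: cells exposed to compound for 48 hours before ATP readout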); settings: CellTiter-Glo ATP luminescence
[5] = JHH-DIPG-1 glioma cell viability, MIPE5.0 library, CellTiter-Glo luminescence, qHTS (AID 1347067; cut-off not given, nearly all actives have AC50 up to about 26 µM;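 further: cells exposed to compound for 48 hours before readout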); settings: JHH-DIPG-1 glioma viability, CellTiter-Glo ATP luminescence
[6] = growth inhibition of DIPG cells – cell-based, MIPE5.0 library, qHTS (AID 1347068; cut-off not given, nearly all actives have IC50 up to about 30 µM;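 on IC50: cells exposed to compound for 48 hours before viability readout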); settings: SU-DIPG-XXV viability
[7] = compounds altering HSF1 focus formation in cells – imaging, Selleck Cancer Library (AID 1347162; in the data active means plate-normalised HSF1 focus index below about 0.46); settings: human cells, HSF1 nuclear foci imaging, at 10 µM; SSMD: measured here: HSF1 foci SSMD mean; cell count: measured here: cell number; plate-normalised HSF1 focus index: stronger effect = lower value
[8] = drug combination growth inhibition, ovarian cancer – cell-based, oncology-focused library, rucaparib conditional, profiling panel (AID 1508598); settings: patient-derived ovarian cancer cells, CellTiter-Glo viability, 144 h, stronger effect = lower value
[9] = growth inhibition of DIPG cells – cell-based, MIPE4.0 library, CellTiter-Glo luminescence, qHTS (AID 1347066; cut-off not given, nearly all actives have AC50 up to about 30 µM;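 further: cells exposed to compound for 48 hours before readout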); settings: SU-DIPG-VI viability, CellTiter-Glo ATP luminescence
[10] = viability loss with induced miR-34 in A549 – imaging, A549 dox-inducible miR-34, nuclei and caspase counts, primary screen (AID 1347080;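 active means compounds whose cell count with miR-34 switched on is under 0.7 times the count with it off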); settings: A549 miR-34 inducible, Hoechst nuclei count, 48 h
[11] = MELAS cybrid and Rieske KO viability enhancers – cell-based, MELAS cybrids, Rieske KO mouse fibroblasts, CellTiter-Glo, primary screen (AID 1508586;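 active means mean z-score across replicates of 1.96 or higher in either the MELAS or the Rieske mutant cell line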;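 further: z relative to plate mean and SD of compound and empty wells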); settings: low glucose
[12] = at 0.000305 µM, OCI-C5x cells, with rucaparib 10 µM, 100% = cells with rucaparib alone
[13] = at 0.000305 µM, OCI-C5x cells, without rucaparib
[14] = at 0.000305 µM, OCI-P5x cells, with rucaparib 20 µM, 100% = cells with rucaparib alone
[15] = at 0.000305 µM, OCI-P5x cells, without rucaparib
[16] = at 0.00122 µM, OCI-C5x cells, with rucaparib 10 µM, 100% = cells with rucaparib alone
[17] = at 0.00122 µM, OCI-C5x cells, without rucaparib
[18] = at 0.00122 µM, OCI-P5x cells, with rucaparib 20 µM, 100% = cells with rucaparib alone
[19] = at 0.00122 µM, OCI-P5x cells, without rucaparib
[20] = at 0.00488 µM, OCI-C5x cells, with rucaparib 10 µM, 100% = cells with rucaparib alone
[21] = at 0.00488 µM, OCI-C5x cells, without rucaparib
[22] = at 0.00488 µM, OCI-P5x cells, with rucaparib 20 µM, 100% = cells with rucaparib alone
[23] = at 0.00488 µM, OCI-P5x cells, without rucaparib
[24] = at 0.0195 µM, OCI-C5x cells, with rucaparib 10 µM, 100% = cells with rucaparib alone
[25] = at 0.0195 µM, OCI-C5x cells, without rucaparib
[26] = at 0.0195 µM, OCI-P5x cells, with rucaparib 20 µM, 100% = cells with rucaparib alone
[27] = at 0.0195 µM, OCI-P5x cells, without rucaparib
[28] = at 0.0781 µM, OCI-C5x cells, with rucaparib 10 µM, 100% = cells with rucaparib alone
[29] = at 0.0781 µM, OCI-C5x cells, without rucaparib
[30] = at 0.0781 µM, OCI-P5x cells, with rucaparib 20 µM, 100% = cells with rucaparib alone
[31] = at 0.0781 µM, OCI-P5x cells, without rucaparib
[32] = at 0.313 µM, OCI-C5x cells, with rucaparib 10 µM, 100% = cells with rucaparib alone
[33] = at 0.313 µM, OCI-C5x cells, without rucaparib
[34] = at 0.313 µM, OCI-P5x cells, with rucaparib 20 µM, 100% = cells with rucaparib alone
[35] = at 0.313 µM, OCI-P5x cells, without rucaparib
[36] = at 1.25 µM, OCI-C5x cells, with rucaparib 10 µM, 100% = cells with rucaparib alone
[37] = at 1.25 µM, OCI-C5x cells, without rucaparib
[38] = at 1.25 µM, OCI-P5x cells, with rucaparib 20 µM, 100% = cells with rucaparib alone
[39] = at 1.25 µM, OCI-P5x cells, without rucaparib
[40] = at 5 µM, OCI-C5x cells, with rucaparib 10 µM, 100% = cells with rucaparib alone
[41] = at 5 µM, OCI-C5x cells, without rucaparib
[42] = at 5 µM, OCI-P5x cells, with rucaparib 20 µM, 100% = cells with rucaparib alone
[43] = at 5 µM, OCI-P5x cells, without rucaparib

Cc1ccc(C(=O)N(CCCN)[C@@H](c2nc3cc(Cl)ccc3c(=O)n2Cc2ccccc2)C(C)C)cc1
3920: cell count [7]
active: AC50 [1] 0.0166 µM | AC50 [2] 13.2 µM | AC50 [3] 5.9 µM | AC50 [4] 0.00934 µM | AC50 [5] 9.34 µM | IC50 [6] 0.0166 µM | viability [8, 14] 95.5% | viability [8, 16] 90.5% | viability [8, 18] 78.5% | viability [8, 19] 81.4% | viability [8, 20] 44.7% | viability [8, 21] 76.6% | viability [8, 22] 68.7% | viability [8, 23] 66.4% | viability [8, 24] 43.1% | viability [8, 25] 55.9% | viability [8, 26] 51.4% | viability [8, 27] 21.1% | viability [8, 28] 47.4% | viability [8, 29] 65.7% | viability [8, 30] 55.4% | viability [8, 31] 24.5% | viability [8, 32] 56.5% | viability [8, 33] 65.1% | viability [8, 34] 54.8% | viability [8, 35] 22.4% | viability [8, 36] 50.7% | viability [8, 37] 61.5% | viability [8, 38] 56.9% | viability [8, 39] 24.3% | viability [8, 40] 6.32% | viability [8, 41] 47.8% | viability [8, 42] 26.6% | viability [8, 43] 17.1%
inactive: plate-normalised HSF1 focus index [7] 0.497 | viability [8, 12] 104% | viability [8, 13] 109% | viability [8, 15] 101% | viability [8, 17] 116%
-9.79: SSMD [7]

COc1cc(N2CCC(N3CCN(C)CC3)CC2)ccc1Nc1ncnc(Nc2ccccc2S(=O)(=O)C(C)C)n1
active: AC50 [1] 6.61 µM | AC50 [2] 14.8 µM | AC50 [3] 5.25 µM | AC50 [4] 3.72 µM | AC50 [5] 16.6 µM
inactive: outcome [6]

CS(=O)(=O)c1ccc(C(=O)Nc2ccc(Cl)c(-c3ccccn3)c2)c(Cl)c1
active: viability [8, 14] 92.5% | viability [8, 23] 97.6% | viability [8, 42] 97.4% | viability [8, 43] 99.8%
8790 and 6720: cell count ([10]; measured here: total cells with miR-34 induction, stronger effect = lower value)
inactive: outcome [1] | outcome [2] | outcome [3] | outcome [4] | outcome [9] | outcome [5] | outcome [6] | fold change ([10]; stronger effect = lower value, cell number ratio, induced over uninduced) 0.865 and 0.901 | plate-normalised HSF1 focus index [7] 1.15 | z-score ([11]; MELAS cybrid survival, CellTiter-Glo 48 h, stronger effect = higher value) 0.265 and -0.383 | viability [8, 12] 124% | viability [8, 13] 125% | viability [8, 15] 106% | viability [8, 16] 126% | viability [8, 17] 125% | viability [8, 18] 103% | viability [8, 19] 102% | viability [8, 20] 125% | viability [8, 21] 124% | viability [8, 22] 106% | viability [8, 24] 115% | viability [8, 25] 117% | viability [8, 26] 107% | viability [8, 27] 102% | viability [8, 28] 123% | viability [8, 29] 116% | viability [8, 30] 106% | viability [8, 31] 103% | viability [8, 32] 125% | viability [8, 33] 127% | viability [8, 34] 108% | viability [8, 35] 104% | viability [8, 36] 133% | viability [8, 37] 116% | viability [8, 38] 108% | viability [8, 39] 104% | viability [8, 40] 158% | viability [8, 41] 149%
10200 and 7460: cell count ([10]; measured here: total cells without miR-34 induction)
0.641 and 0.534: z-score ([11]; Rieske KO mouse fibroblast survival, CellTiter-Glo 72 h)
0.712 and 0.902: fold change ([10]; measured here: relative caspase fold change +Dox/-Dox)
2.58: SSMD [7]
7240: cell count [7]
